S1P3 antagonist – blocks the human S1P3 receptor; 170,000 compounds, 0.27% hits; inhibition, % at 4.98 µM; CHO S1P3 NFAT-BLA reporter, FRET fluorescence, antagonist mode;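 active means inhibition above the plate cutoff, the mean inhibition of test wells on that plate plus 3 SD, cut at about 28% in these data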;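 further: cells challenged with S1P at its EC80 of 0.8 µM; blue over green emission ratio from cleaved BLA substrate after 4 h stimulation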
Redox H2O2 prof – compounds producing H2O2 with reducing agent – biochemical, NIH compound library profiling, artefact control for MLSCN library redox annotation, primary screen; AID 878; 200,000 compounds, 0.03% hits; activation, % at 10 µM; DTT-dependent redox cycling H2O2, phenol red/HRP absorbance; 100% = 100 µM peroxide control, 0% = buffer;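 active means activation of at least 50% relative to the plate's high and low controls in the primary single-dose screen; inactive means activation below 50%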;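 further: compound incubated with DTT at 0.8 mM final as the reducing agent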
S1P4 agonist – agonists of human S1P4 receptor | O95977 | S1P4-expressing cell line, agonist reporter assay | activation, % at 4.98 µM | 220,000 compounds, 0.35% hits; in the data active means activation above about 11%
p97 ATPase inh – blocks human p97 ATPase activity; 220,000 compounds, 0.42% hits; AID 1481; inhibition, % at 8 µM; recombinant p97 ATPase, Kinase-Glo ATP luminescence, 3 h; in the data active means inhibition above about 15%
Target sequence (P55072 whole entry, looked up): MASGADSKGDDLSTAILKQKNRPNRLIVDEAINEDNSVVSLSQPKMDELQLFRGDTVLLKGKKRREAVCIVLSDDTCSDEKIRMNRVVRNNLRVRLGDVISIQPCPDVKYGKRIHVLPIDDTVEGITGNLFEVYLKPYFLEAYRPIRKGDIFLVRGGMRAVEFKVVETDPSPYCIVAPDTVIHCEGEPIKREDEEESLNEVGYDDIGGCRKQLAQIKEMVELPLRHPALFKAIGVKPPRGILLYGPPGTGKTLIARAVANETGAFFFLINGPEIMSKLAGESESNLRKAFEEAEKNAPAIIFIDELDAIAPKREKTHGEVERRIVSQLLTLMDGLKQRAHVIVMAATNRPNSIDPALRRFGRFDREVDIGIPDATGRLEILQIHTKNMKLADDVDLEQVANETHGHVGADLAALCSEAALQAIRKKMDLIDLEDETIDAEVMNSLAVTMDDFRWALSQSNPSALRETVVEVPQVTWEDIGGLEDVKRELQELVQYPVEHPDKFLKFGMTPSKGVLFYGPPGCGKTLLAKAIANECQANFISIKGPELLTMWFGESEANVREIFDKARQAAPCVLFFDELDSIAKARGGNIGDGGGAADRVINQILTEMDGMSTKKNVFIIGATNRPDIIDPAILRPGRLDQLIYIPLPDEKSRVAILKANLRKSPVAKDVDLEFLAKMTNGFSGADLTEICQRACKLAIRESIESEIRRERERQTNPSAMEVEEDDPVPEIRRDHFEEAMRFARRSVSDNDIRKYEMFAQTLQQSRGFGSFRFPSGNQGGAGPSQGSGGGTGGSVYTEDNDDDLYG
S1P4 antag – human S1P4 receptor antagonism. O95977. S1P4-expressing cells, antagonist mode, reporter read-out. inhibition, % at 4.98 µM. 220,000 compounds, 0.26% hits; in the data active means inhibition above about 29%
Arbovirus anti – blocks arbovirus infection | AID 1251 | arbovirus infection cell-based antiviral screen | 200,000 compounds, 0.37% hits | inhibition, % at 10 µM; in the data active means inhibition above about 30%
S1P4 antag cf – human S1P4 antagonism, confirmation; shares compounds with S1P4 antag; S1P4-expressing cell line, antagonist mode, reporter read-out; inhibition, % at 4.98 µM; 520 compounds, 71% hits; in the data active means inhibition above about 30%
S1P1 antag – human S1P1 antagonism as S1P4 antagonist counter-screen; shares compounds with S1P4 antag; cell-based S1P1 antagonist counterscreen, inhibition; inhibition, % at 4.98 µM; 520 compounds, 37% hits; AID 1564; in the data active means inhibition above about 40%;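 further: receptor stimulated with S1P near its EC80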
A number is an active result; ! = not confirmed by another sample. An excerpt weighted towards active compounds, which were near 1.6% of everything screened.

For O=C(Nc1cccc(Cl)c1)Nc1nccs1 the results were S1P3 antagonist inactive, Redox H2O2 prof inactive, S1P4 agonist inactive, p97 ATPase inh inactive, S1P4 antag 35!, Arbovirus anti inactive, S1P4 antag cf inactive and S1P1 antag inactive.
CCOC(=O)c1ccc(NC(=O)Cn2ncc(Cl)c(Cl)c2=O)cc1 was read as S1P3 antagonist inactive, S1P4 agonist inactive, p97 ATPase inh inactive, S1P4 antag 37.3, Arbovirus anti inactive, S1P4 antag cf 123.2 and S1P1 antag 77.9.
O=C(Oc1cccc(/C=N/Nc2nc(Nc3ccccc3)nc(N3CCOCC3)n2)c1)c1ccco1 was read as S1P3 antagonist inactive, Redox H2O2 prof inactive, S1P4 agonist inactive, p97 ATPase inh inactive, S1P4 antag 38, Arbovirus anti inactive, S1P4 antag cf 70 and S1P1 antag 48.
For O=C(NNc1cc(Br)c(O)c(Br)c1)c1ccccc1 the results were S1P3 antagonist inactive, Redox H2O2 prof inactive, S1P4 agonist inactive, p97 ATPase inh inactive, S1P4 antag inactive and Arbovirus anti inactive.
`COc1ccc(NC(=O)Cn2ncc(Cl)c(Cl)c2=O)cc1S(=O)(=O)N1CCOCC1` gave S1P3 antagonist inactive, Redox H2O2 prof inactive, S1P4 agonist inactive, p97 ATPase inh inactive, S1P4 antag 33.1, Arbovirus anti inactive, S1P4 antag cf inactive and S1P1 antag inactive.
CCN(CC)S(=O)(=O)c1cccc(C(=O)Oc2cccc(NC(=O)c3cccs3)c2)c1 was read as S1P3 antagonist inactive, Redox H2O2 prof inactive, S1P4 agonist inactive, p97 ATPase inh inactive, S1P4 antag inactive and Arbovirus anti inactive.
CCc1ccccc1NC(=O)CN(C)C(=O)Cn1ncc(Cl)c(Cl)c1=O was read as S1P3 antagonist inactive, Redox H2O2 prof inactive, S1P4 agonist inactive, p97 ATPase inh inactive, S1P4 antag 38.1, Arbovirus anti inactive, S1P4 antag cf 106.5 and S1P1 antag 56.6.
`CC1CCc2nc(N)c(C#N)c(-c3ccncc3)c2C1` (stereo unspecified) gave S1P3 antagonist inactive, Redox H2O2 prof inactive, S1P4 agonist inactive, p97 ATPase inh inactive, S1P4 antag inactive and Arbovirus anti inactive.
For O=C1OC(Nc2cc(Br)cc3cccnc23)c2ccccc21 (stereo unspecified) the results were S1P3 antagonist inactive, Redox H2O2 prof inactive, S1P4 agonist inactive, p97 ATPase inh inactive, S1P4 antag inactive and Arbovirus anti inactive.
C=CCn1c(SCCC)nc(O)cc1=O was read as Redox H2O2 prof inactive, S1P4 agonist inactive, p97 ATPase inh inactive, S1P4 antag inactive and Arbovirus anti inactive.
`CCCOc1ccc(N2CC(C(=O)NCCc3ccc(OC)c(OC)c3)CC2=O)cc1` (stereo unspecified) gave S1P3 antagonist inactive, Redox H2O2 prof inactive, S1P4 agonist inactive, p97 ATPase inh inactive, S1P4 antag inactive and Arbovirus anti inactive.
For O=C(Nc1nc2ccccc2c(=O)s1)c1ccco1 the results were S1P3 antagonist inactive, S1P4 agonist inactive, p97 ATPase inh inactive, S1P4 antag 30, S1P4 antag cf inactive and S1P1 antag inactive.
`CCC(C)C(=O)N1CCc2cc(-c3csc(N)n3)ccc21` (stereo unspecified) gave S1P3 antagonist inactive, Redox H2O2 prof inactive, S1P4 agonist inactive, p97 ATPase inh inactive, S1P4 antag 41, Arbovirus anti inactive, S1P4 antag cf inactive and S1P1 antag 52.
COC(=O)c1ccc2c(=O)n(CCCCCC(=O)NCCNC(C)=O)c(=O)[nH]c2c1 was read as S1P3 antagonist inactive, Redox H2O2 prof inactive, S1P4 agonist inactive, p97 ATPase inh inactive, S1P4 antag inactive and Arbovirus anti inactive.
Screening N#Cc1cn(CCOc2ccccc2F)c2ccccc12 returned S1P3 antagonist inactive, Redox H2O2 prof inactive, S1P4 agonist inactive, p97 ATPase inh inactive, S1P4 antag 37, Arbovirus anti inactive, S1P4 antag cf inactive and S1P1 antag inactive.
Cc1nc2sc(C(c3ccccc3)N3CCN(CCO)CC3)c(O)n2n1 (stereo unspecified) was read as S1P3 antagonist inactive and Arbovirus anti inactive.
`N#CCSc1nnc(SCC#N)s1` gave S1P3 antagonist inactive, S1P4 agonist inactive, p97 ATPase inh inactive, S1P4 antag 32, S1P4 antag cf inactive and S1P1 antag inactive.
`CC(NC(=O)Cn1ncc(Cl)c(Cl)c1=O)C12CC3CC(CC(C3)C1)C2` (stereo unspecified) gave S1P3 antagonist inactive, Redox H2O2 prof inactive, S1P4 agonist inactive, p97 ATPase inh inactive, S1P4 antag 50.5, Arbovirus anti inactive, S1P4 antag cf inactive and S1P1 antag inactive.
For CCOC(=O)C(NC(=O)CC)(N1CCc2ccccc2C1)C(F)(F)F (stereo unspecified) the results were Redox H2O2 prof inactive, S1P4 agonist inactive, p97 ATPase inh inactive, S1P4 antag inactive and Arbovirus anti inactive.
`COc1ccccc1C(=O)OCc1nc(N)nc(Nc2ccccc2C)n1` gave S1P3 antagonist inactive, Redox H2O2 prof inactive, S1P4 agonist inactive, p97 ATPase inh inactive, S1P4 antag 107, Arbovirus anti inactive, S1P4 antag cf inactive and S1P1 antag inactive.
CS(=O)(=O)c1ccccc1-c1nc(-c2ccc([N+](=O)[O-])cc2)no1 was read as S1P3 antagonist inactive, Redox H2O2 prof inactive, S1P4 agonist inactive, p97 ATPase inh inactive, S1P4 antag inactive and Arbovirus anti inactive.
For CC1=NN(c2ccccc2)C(=O)/C1=C\c1ccc(Br)s1 the results were S1P3 antagonist inactive, Redox H2O2 prof inactive, S1P4 agonist inactive, p97 ATPase inh inactive, S1P4 antag inactive and Arbovirus anti inactive.
For COc1ccc(NC(=O)NC(C)(C(F)(F)F)C(F)(F)F)cc1 the results were Redox H2O2 prof inactive, S1P4 agonist inactive, p97 ATPase inh inactive, S1P4 antag inactive and Arbovirus anti inactive.
`OC(c1cc(-c2ccc(Cl)cc2)nc2ccccc12)C1CCCCN1` (stereo unspecified) gave S1P3 antagonist inactive, S1P4 agonist inactive, p97 ATPase inh inactive, S1P4 antag 53, S1P4 antag cf 95 and S1P1 antag 83.
N#CC(C#N)=C1C=CC=CN1/C(=C\c1ccco1)C(=O)c1ccccc1 was read as S1P3 antagonist inactive, Redox H2O2 prof inactive, S1P4 agonist inactive, p97 ATPase inh inactive, S1P4 antag 66.2, Arbovirus anti inactive, S1P4 antag cf 116.5 and S1P1 antag 119.1.
Screening O=S(=O)(c1ccc(Cl)c(Cl)c1)c1snnc1-c1ccccc1 returned Redox H2O2 prof inactive, S1P4 agonist inactive, p97 ATPase inh 23, S1P4 antag 56, Arbovirus anti inactive, S1P4 antag cf 114 and S1P1 antag 75.
O=C(NCc1ccccc1)Nc1cccn(Cc2ccccc2)c1=O was read as S1P3 antagonist inactive, Redox H2O2 prof inactive, S1P4 agonist inactive, p97 ATPase inh inactive, S1P4 antag inactive and Arbovirus anti inactive.

Screens from PubChem BioAssay.
